Only some compounds are listed: those with a hit (about 13% of all), similar ones and a draw of the others.
USP8 inh – human USP8 deubiquitinase inhibition; inhibition, % at 20 µM; AID 1645853; purified USP8, Ub-rhodamine cleavage fluorescence, 30 min; P40818; 47,000 tested, 4.2% active
USP10 inh – inhibitors of human USP10 deubiquitinase; purified USP10, Ub-rhodamine fluorescence, 60 min; inhibition, % at 20 µM; 47,000 tested, 1.1% active; Q14694
USP17 inh – blocks human USP17 ubiquitin-rhodamine cleavage; purified USP17, Ub-rhodamine cleavage fluorescence, 3 h; AID 1645855; inhibition, % at 50 µM; A8MUK1; 47,000 tested, 6.5% active
Target sequence (A8MUK1 whole entry, looked up): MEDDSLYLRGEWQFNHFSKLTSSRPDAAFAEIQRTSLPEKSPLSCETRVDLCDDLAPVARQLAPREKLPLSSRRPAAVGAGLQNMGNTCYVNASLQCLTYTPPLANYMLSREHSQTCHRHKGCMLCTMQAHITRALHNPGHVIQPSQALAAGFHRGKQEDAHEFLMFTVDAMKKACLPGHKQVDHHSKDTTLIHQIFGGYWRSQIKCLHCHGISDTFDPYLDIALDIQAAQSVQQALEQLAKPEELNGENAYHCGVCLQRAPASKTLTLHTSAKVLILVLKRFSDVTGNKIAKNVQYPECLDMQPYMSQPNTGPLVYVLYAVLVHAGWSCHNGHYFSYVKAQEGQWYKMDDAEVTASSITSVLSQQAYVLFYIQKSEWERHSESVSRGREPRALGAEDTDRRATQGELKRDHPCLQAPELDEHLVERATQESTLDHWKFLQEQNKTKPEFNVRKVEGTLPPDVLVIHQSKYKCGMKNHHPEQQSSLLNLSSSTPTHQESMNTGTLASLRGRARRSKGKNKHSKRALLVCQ
USP28 block – human USP28 deubiquitinase inhibition; purified USP28, Ub-rhodamine cleavage fluorescence, 30 min; inhibition, % at 25 µM; 47,000 tested, 3% active; AID 1645857
USP30 block – human USP30 deubiquitinase inhibition; purified USP30, Ub-rhodamine cleavage fluorescence; Q70CQ3; AID 1645860; inhibition, % at 25 µM; 47,000 tested, 5.3% active
Starred values were filed as active, the others as inactive; nt = no result shown. Rule as the data show it: active = inhibition above about 30%; inactive = the rest.

SMILES	USP8 inh	USP10 inh	USP17 inh	USP28 block	USP30 block
COc1ccc(C)cc1NC(=O)Cn1c(C)cc(C)c1-c1nc(C(C)C)no1	14	1	24	7	31*
O=C(c1ccncc1)N1CCC(c2c[nH]c3ccccc23)(c2c[nH]c3ccccc23)CC1	-13	-2	47*	6	4
COc1ccc(CNC(=O)c2ccc3c(c2)CCN3C(=O)C2CC2)cc1	20	1	20	24	4
Cc1ccc(CCNC(=O)C2CCCN(c3ncnc4onc(C)c34)C2)cc1 (stereo not drawn)	18	0	-6	5	36*
COc1ccccc1NC(=O)N(CCc1ccccc1)Cc1cc2cc3c(cc2[nH]c1=O)OCCO3	7	-1	7	-3	6
COc1cc(NC(=O)c2ccccc2)c(OC)cc1NC(=O)CCC(=O)N(c1ccccc1)c1ccccc1	-1	8	62*	18	58*
COc1cccc(CC2(Cc3cccc(OC)c3)C(=O)N(Cc3ccccn3)C(=O)c3ccccc32)c1	27	2	21	8	36*
COc1cc2c(c(OC)c1OC)-c1ccc(N3CCN(c4cccc(Cl)c4)CC3)c(=O)cc1[C@@H](NC(C)=O)CC2	55*	-1	22	-3	-13
N#Cc1ccccc1OCC(=O)NC1CCCc2ccccc21 (stereo not drawn)	-177	0	-9	-9	1
N#Cc1ccccc1-c1ccccc1C(=O)Nc1cccc(S(=O)(=O)N2CCCC2)c1	3	-4	3	7	13
Cc1cccc(Cn2c(C3CCCO3)nc3ccccc32)c1 (stereo not drawn)	-6	-4	-6	-2	0
Cc1ccc(-c2nnc(-c3ccc(C(=O)NC4CCOc5ccccc54)cc3)o2)cc1 (stereo not drawn)	0	4	18	14	22
CC[C@H](C)[C@H](NS(=O)(=O)c1ccc(C)cc1)C(=O)NCC1CCC(C(=O)O)CC1 (stereo partly drawn)	14	1	11	11	17
COc1ccc(CC(=O)Nc2ccc(N3CCOCC3)cc2)cc1	0	0	3	-2	-6
COCCn1ccc2nc(C)c(C(=O)NCc3ccc(F)cc3)cc2c1=O	3	1	-5	-12	-12
CC(C)c1ccc(NC(=O)COc2nncc3ccccc23)cc1	1	1	22	12	33*
CCOc1ccccc1NC(=O)C(=O)c1cn(CC(=O)N2CCCCC2)c2ccccc12	-8	1	7	0	40*
CC(C)NC(=O)Cn1ccn2nc(-c3ccc(Cl)cc3)cc2c1=O	18	23	82*	18	47*
COc1ccc(-c2csc(C)n2)cc1S(=O)(=O)Nc1cccc(C)c1	-9	1	-2	-7	-12
O=C(/C=C/C=C/C=C/C1CCCCC1)NC1=C[C@@](O)(/C=C/C=C/C=C/C(=O)NC2=C(O)CCC2=O)[C@@H]2O[C@@H]2C1=O	-24	-5	68*	75*	-39
COc1ccccc1CC(=O)N1CCC(Cc2ccccc2)CC1	0	6	11	8	36*
Cc1ccccc1C(=O)Nc1ccc2c(c1)C(=O)N(C)c1ccccc1O2	9	4	2	40*	-3
CC(C)C(=O)N1CCN(c2ccc(Nc3ccccc3)nn2)CC1	-1	-4	-4	-9	-19
O=C(NC1CCCCCC1)C1CCCN(c2cnccn2)C1 (stereo not drawn)	-1	1	-1	-3	-14
O=C(COc1nsnc1N1CCOCC1)Nc1ccccc1F	12	2	16	6	11
SMILES	USP8 inh	USP10 inh	USP17 inh	USP28 block	USP30 block
O=C(NC(Cc1ccccc1)c1nc2ccccc2[nH]1)C1CCC1 (stereo not drawn)	63*	-1	17	12	11
COc1ccc(CN2CCCC23CCCN(C(=O)CCc2cccnc2)C3)cc1F (stereo not drawn)	-73	-1	41*	93*	96*
O=C(CN(C(=O)c1ccc(-c2ccccc2)[nH]1)c1ccc(Cl)cc1)NC1CCCC1	-2	-1	0	-19	-24
Cc1ccccc1C(=O)Nc1ccc2cn(C)nc2c1	5	1	1	22	8
CCC(=O)Nc1cccnc1-c1ccc(C(=O)NCc2cccc(OC)c2)cc1	2	2	21	1	7
O=C1CC(c2cc3c(cc2Br)OCO3)c2cc3c(cc2N1)OCCO3 (stereo not drawn)	4	40*	67*	11	18
CCS(=O)(=O)N1Cc2ccccc2CC1C(=O)Nc1nc(-c2ccccc2)c(C)s1 (stereo not drawn)	46*	0	-7	-7	-71
O=C(COC(=O)c1ccc(Cl)cc1)Nc1ccc2[nH]c(=O)[nH]c2c1	34*	8	14	31*	74*
Nc1c(-c2ccccc2)c(COc2ccccc2)nn1-c1nc2ccccc2s1	8	8	13	-9	7

High-throughput results: PubChem, Buhrlage Lab, Dana-Farber Cancer Institute and Novartis Institutes for BioMedical Research (Cambridge, Mass)
